Screening results (PubChem)
IMPase cell inh = IMPase inhibition in cells; CHO-M1 cells, IP1 accumulation, HTRF TR-FRET ratio; 120,000 tested, under 10 active; inhibition (IP1 accumulation), % at 46.1 µM; AID 901; active means well fitted curve in the direction sought with a large enough effect in the signal ratio, not every such curve was filed as active; inconclusive means small, poorly fitted or top-dose-only effect, or a change in a side signal; inactive means no such curve, though single readings can be large or run the other way; the % refers to the signal ratio;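 further: cells stimulated with carbachol in lithium chloride buffer; plate controls were DMSO basal wells for no effect and reference inhibitor wells for full effect; higher means more IMPase inhibition seen as more IP1 and lower FRET ratio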
Target sequence (P97697 whole entry, looked up): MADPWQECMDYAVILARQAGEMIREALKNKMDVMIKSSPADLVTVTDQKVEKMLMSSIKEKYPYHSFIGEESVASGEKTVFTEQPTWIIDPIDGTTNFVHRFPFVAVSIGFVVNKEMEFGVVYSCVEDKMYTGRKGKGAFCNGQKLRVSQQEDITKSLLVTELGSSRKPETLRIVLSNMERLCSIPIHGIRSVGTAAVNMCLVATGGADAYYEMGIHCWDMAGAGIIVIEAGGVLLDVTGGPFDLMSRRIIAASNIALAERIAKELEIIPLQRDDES
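In this qHTS, compounds (final up to 46 uM) act on CHO-M1 cells that are then activated through the M1 receptor with carbachol, in pH 7.4 buffer containing 50 mM LiCl, for 30 min. IP1 accumulation is quantified by the IP-One immunoassay.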
PNC assembly inh = perinucleolar compartment assembly inhibition; PC3M PTB-GFP, PNC prevalence imaging, 16 h; active compounds read low; activity change (PNC), negative = inhibition, % at 10 µM; actives 3.1% (n = 140,000); AID 2417;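 active means readout at or below -70, meaning at least 70% loss of cells showing the perinucleolar compartment, a nuclear body marking cancer cells; inconclusive means readout between -30 and a set limit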;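 further: plate controls were DMSO wells for no effect and camptothecin positive control wells for full effect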
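Compounds are pinned in duplicate onto adhered PC3M cells stably expressing GFP-tagged PTB and incubated 16 h at 37 C. Cells are then fixed, nuclei stained with Hoechst, and PNC-positive cells counted.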
IMPase Li cell = cell-permeable IMPase inhibitors with lithium potentiation; actives 0.35% (n = 210,000); CHO-M1 cells, IP1 TR-FRET (IP-One), carbachol + lithium; Potency, µM (doses to about 59.4 µM), without a hit: at the top dose activity, negative = IMPase inhibition, actives largely listed as inhibitors; AID 1457;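 further: IP1 builds up when IMPase is blocked and the TR-FRET signal falls; potency means the concentration at half of the fitted maximal effect; plate controls were basal vehicle for no effect and high inhibitor control for full effect; nearly all actives have a fitted effect of over 50% in size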
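Concentration–response in CHO-M1 cells, lithium-potentiated; 30 min at 37C. IP1 detected by competitive TR-FRET after 10 min lysis at RT. Hill-fitted AC50.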
12-hLO inh = blocks human 12-lipoxygenase activity; purified 12-hLO, xylenol orange hydroperoxide absorbance; actives 0.12% (n = 150,000); Potency, µM (doses to about 57.1 µM), for inactives: at the highest dose activity change, negative = inhibition, usual class: inhibitors; further: potency means the concentration at half of the fitted maximal effect; nearly all actives have a fitted effect of over 55% in size
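Purified human 12hLO (150 nM), preincubated 15 min with compound, then 40 uM arachidonic acid for 30 min, room temperature, Hepes pH 7.0 with 0.01% Triton X-100. Hydroperoxide detected by ferrous iron/xylenol orange; 573/405 nm absorbance ratio gives reaction progress.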
The depositor's hits bear a star; ? = inconclusive; · = no result shown; [ ] = dose if it differs, or a comment. The full list was thinned out, with hits kept by preference. Unless noted, the call rests on the fitted dose curve; in most records, active means well fitted curve in the direction sought with a large enough effect; inconclusive means small, poorly fitted or top-dose-only effect, or another doubt; inactive means no such curve, though single readings can be large; an effect the other way counts as inactive or inconclusive. Unless noted, on the % scale 0 is the no-effect control and ±100 the full control effect.

SMILES	IMPase cell inh	PNC assembly inh	IMPase Li cell	12-hLO inh
Cc1nnc(N2C(=O)C(O)=C(C(=O)c3ccco3)C2c2ccc(C(C)(C)C)cc2)s1 (stereo unspecified)	-9	-109*	?	7%
CC(=O)N(C)c1ccc(NC(=O)c2ccccc2C(=O)O)cc1	-4	-117*	-1%[38.3 µM]	-1%
Cc1nn(CC(=O)Nc2ccc3c(c2)nc(CN2CCCC2)n3C)c(=O)c2ccccc12	-4	-100*	1%[38.3 µM]	-5%
O=C1OC(Cc2ccccn2)C(O)=C1C1=NCCCN1 (stereo unspecified)	·	-83*	-2%	-2%
O=C(Oc1ccc2ccccc2c1)c1ccco1	4	-18	-3%[38.3 µM]	0%
COc1ccc(CCNC(=O)C2CCN(Cc3nc(-c4cccc(Cl)c4)oc3C)CC2)cc1OC	-3	-83*	30%[38.3 µM]	-2%
CCCSc1ncnc2sc(C)c(C)c12	·	·	4%	·
Cc1ccc(Cn2ccc(NC(=O)c3cc(-c4ccccc4)on3)n2)cc1	12	11	17%[38.3 µM]	-2%
O=C(NC(=S)N1CCCc2ccccc21)c1ccc(Cl)cc1	·	-107*	13%	-2%
CCCCOc1ccccc1C1CC(=O)Nc2ccc3ccccc3c21 (stereo unspecified)	4	·	·	·
CN(CC(=O)Nc1ccc(F)c(F)c1F)C1CCCCC1	-7	-17	19%[38.3 µM]	6%
CC1(C)CC(=O)C=C(Nc2ccc(S(N)(=O)=O)cc2)C1	7	?	20%[38.3 µM]	-1%
O=C(O)CNC(=O)c1ccccc1O	·	·	-6%	0%[11.4 µM]
O=C(CN1C(=O)COc2ccccc21)Nc1ccc2c(c1)OCCO2	-3	?	-17%[38.3 µM]	-3%
C=CCn1c(O)c(N=NC(=O)OC(C)(C)C)c2ccccc21	0	-100*	-1%	-1%
Cc1[nH]c2c(Cl)cccc2c1CCNC(=O)C1CCCCC1C(=O)OCC(F)(F)F (stereo unspecified)	-2	-119*	14%	-4%
CCN(CC)C(=O)c1ccc(S(=O)(=O)N2CCC(c3nc4ccccc4s3)CC2)cc1	-11	-100*	13%	4%
CCN1CN(Cc2ccco2)CNC1=S	·	-82*	-8%	-1%
CCSc1ccccc1C(=O)Nc1cccnc1	?	-100*	1%	0%
Cc1ccc(C(C)C)c(OCC(=O)NN=C2CCCC2)c1	·	·	-5%	·
O=C(CN1C(=O)NC2(CCCCCC2)C1=O)Nc1ccc2c(c1)CCC2	·	·	7%	·
O=C(O)C[C@H](S)C(=O)O	·	·	7%	1%[11.4 µM]
CC(=O)c1sc(Nc2ccc(C)cc2)nc1C	·	·	-5%	·
COc1ccc(-n2c(=O)c3ccccc3n(CC(=O)c3ccccc3)c2=O)cc1OC	·	·	-10%	·
Cc1ccc(-n2c(-c3nn(C)cc3Cl)n[nH]c2=S)cc1	·	-1	-8%	3%
SMILES	IMPase cell inh	PNC assembly inh	IMPase Li cell	12-hLO inh
Cc1cc(OCC(=O)NCC(C)C)cc(C)c1Br	4	14	-1%[38.3 µM]	-4%
CO[C@@H]1/C=C\O[C@]2(C)Oc3c(C)c(O)c4c(O)c(c(CN5CCN(C)CC5)c(O)c4c3C2=O)NC(=O)/C(C)=C\C=C[C@@H](C)[C@@H](O)[C@H](C)[C@@H](O)[C@H](C)[C@H](OC(C)=O)[C@@H]1C	·	·	·	-8%[11.4 µM]
COc1ccc(N(CC(=O)Nc2ccc(C)cn2)S(=O)(=O)c2c(C)noc2C)cc1	-12	-80*	-5%[38.3 µM]	-8%
O=C(CNS(=O)(=O)c1cccc2nsnc12)NC1CCCCC1	8	-111*	10%[38.3 µM]	-2%
O=C1c2ccccc2C(=O)N1c1ccc(Cc2ccc(N3C(=O)c4ccccc4C3=O)cc2)cc1	·	·	15%	3%[11.4 µM]
Cc1ccc(NC(=O)CSCC(=O)Nc2ncc3c(n2)CC(c2ccco2)CC3=O)cc1 (stereo unspecified)	2	-85*	5%[38.3 µM]	-9%
CC/C=C\C[C@H](O)/C=C/C=C\C/C=C\C/C=C\CCCC(=O)O	·	·	7%	5%
c1ccc(Nc2cc(-c3ccoc3)ncn2)cc1	·	·	-7%	·
COc1ccc(C2C(C(=O)NCC3CCCO3)c3cc(OC)c(OC)cc3C(=O)N2C)cc1OC (stereo unspecified)	6	3	7%	-1%
O=C(Cc1ccc(S(=O)(=O)N2CCCCC2)s1)Nc1ccc(F)c(F)c1	·	-86*	4%	0%
O=C(COc1ccccc1)N(Cc1ccco1)C1CCS(=O)(=O)C1 (stereo unspecified)	11	-4	-26%[38.3 µM]	-2%
CN1/C(=C\C(=O)c2cncc(Br)c2)C(C)(C)c2ccccc21	·	-84*	12%	-7%
CCOC(=O)N1CCC(N2C(=O)c3ccc(C(=O)NCc4ccco4)cc3C2=O)CC1	5	-119*	20%	5%
Cc1sc2ncnc(SCC(=O)N3CCCC3=O)c2c1C	-1	-97*	-24%[38.3 µM]	-3%
CCCCC(=O)NC(=S)NNC(=O)CC	5	-94*	4%	-3%
O=C(Nc1ccccc1)c1ccccc1O	9	-8	3%[38.3 µM]	5%
CCN(CC(=O)N1CCN(C)CC1)S(=O)(=O)c1ccc(Cl)cc1	3	-107*	8%[38.3 µM]	4%
CCCCNC(=O)c1onc(CSc2cc(C)ccc2C)c1C(=O)O	0	23	-7%[38.3 µM]	-7%
COc1cccc(C(=O)Oc2c(Br)cc(Br)cc2/C=N/NC(=O)c2cc(C)[nH]n2)c1	·	·	12%	·
CCOc1ccc(C2C(C(=O)c3ccco3)=C(O)C(=O)N2Cc2cccnc2)cc1 (stereo unspecified)	-19	?	-7%[38.3 µM]	-8%
CCCOc1ccc(C(=O)NC(C)C(=O)O)cc1 (stereo unspecified)	1	-106*	13%[38.3 µM]	-10%
Cc1ccc(-n2c(=O)c(C#N)cc3c(=O)n4cccc(C)c4nc32)cc1	3	-25	10µM*	4%
CC(Oc1ccc(-c2ccccc2)c(F)c1)c1ccn(S(=O)(=O)c2ccc(F)cc2)n1 (stereo unspecified)	6	-100*	9%	3%
Cc1noc(C)c1-c1nc(N2CCN(C)CC2)c2ccccc2n1	·	·	1%	·
O=C(NNC(=S)NC1CCCCC1)c1sc2ccccc2c1Cl	·	22	6%	0%
SMILES	IMPase cell inh	PNC assembly inh	IMPase Li cell	12-hLO inh
COc1ccc(NC(=O)C2(c3ccc(NC(=O)c4ccc(OC)cc4)cc3)CCCC2)cc1	-2	18	·	0%
Cc1ccccc1N(C)S(=O)(=O)c1ccc2[nH]cc(C(=O)NCC3CCCO3)c(=O)c2c1 (stereo unspecified)	3	-84*	23%[38.3 µM]	-3%
Cc1[nH]c(=O)[nH]c(=O)c1S(=O)(=O)N(C)Cc1ccccc1	0	-106*	3%[38.3 µM]	-4%
CC(=O)N(C(C)=O)N1C(=O)C2C3c4ccccc4C(c4ccccc43)C2C1=O (stereo unspecified)	·	·	17%	·
CCOC(=O)CSc1nc2cc3c(cc2cc1C#N)OCO3	7	-127*	0%[38.3 µM]	-9%
CCCNC(=S)N1CCC(c2nc3cc(C)c(C)cc3[nH]2)CC1	5	49	2%[38.3 µM]	6%
Cc1nnc(SCc2nc3sc4c(c3c(=O)[nH]2)CCCC4)[nH]c1=O	·	·	-5%	·
CC(=O)NS(=O)(=O)c1ccc(NC(=O)c2ccccc2F)cc1	2	11	15%[38.3 µM]	0%
O=C(Nc1nnc(C2CCCCC2)s1)c1ccc(Br)s1	8	7	10µM*	-3%
Cc1noc(C)c1C(=O)N1CCC2(CC1)CCN(c1ccccn1)CC2	·	·	12%	0%
CCn1cc(Br)c(C(=O)Nc2ccc(Cl)cc2Cl)n1	4	-113*	38%[38.3 µM]	-5%
